SMILES strings stand for the structures. In all, about 330,000 compounds went through this assay and about 4,600 (1.4%) were called active. This excerpt belongs to a sample that is enriched for actives. Unmarked numbers belong to inactive results.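 How the source made its calls: active means inhibition of 40% or more at the single tested concentration; inactive means the rest.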

The experiment can be described thus: wild-type TIM10 yeast growth inhibition – luminescence, uHTS, counter-screen for tim10-1 yeast inhibitor project, primary screen (AID 463195).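 Further: wild-type TIM10 isogenic control strain grown at permissive 25 °C; 0% = DMSO yeast wells and 100% = minimal medium wells without yeast.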 The conditions noted are these: S. cerevisiae TIM10 strain growth, BacTiter-Glo luminescence, 24 h; at 10 µM; stronger effect = higher value.
On to `O=C1Nc2c(Br)cc(Br)cc2C1(O)N1CCOCC1` (centres undefined), for which the inhibition was 12.1%.
On to `COc1ccc2c(CN3CCN(S(=O)(=O)c4cccs4)CC3)cc(=O)oc2c1`, for which the inhibition is 52.4% (active).
For `COC(=O)c1ccc(-n2cnc3ccccc32)nc1`, the inhibition was 10.4%.
On to `CCOc1ccc(/C(O)=C2\C(=O)C(=O)N(c3ccc(OC)cc3)C2c2ccccc2[N+](=O)[O-])cc1` (centres undefined), for which the inhibition is 23.4%.
As for `Cc1cccc(C)c1NC(=O)Nc1ccccc1-n1ccnc1`, the inhibition was 3.36%.
For `CN(C)Cc1c(O)ccc2occ(C(O)c3ccccc3)c12` (centres undefined), the inhibition was 9.39%.
Regarding `C#CCOCCOCCOCCNc1nc(N2CCN(C(=O)[C@H](CCC(=O)O)n3cc(C(N)CO)nn3)CC2)nc(N2CCN(C(=O)[C@H](CCCCN)n3cc(C(N)CC(C)C)nn3)CC2)n1` (some centres undefined), the inhibition is -1.57%.
The same measure for `CCN1C(=NCC(C)C)N[C@@H](CCc2ccccc2)[C@H](C(=O)NCC(C)C)[C@H]1C`: -3.76%; for `COc1ccc(Nc2nc(N)nc(CSC(=S)N3CCC(C)CC3)n2)cc1`: 44.5% (active).
Take `FC(F)(F)C1CCCN(c2nsc3ccccc23)C1` (centres undefined): the inhibition was 2.15%.
Take `CC1=C(C)CC(C(=O)NNC(=O)c2csc3c2CCC(C(C)(C)C)C3)C(C(=O)O)C1` (centres undefined): the inhibition is 5.91%.
To `O=C(CNC(=O)c1ccccc1Br)NNC(=O)c1cccs1` belongs 3.43%; to `C=C(C)COc1ccc(-c2ncncc2-c2ccc(OC)cc2)c(O)c1`, 17.4%.
The same measure for `COC(=O)c1c(NC(=O)CSc2nncs2)sc2c1CCCCC2`: 43.7% (active); for `COc1cc(NC(=O)C2CC(c3ccccc3O)=NO2)c(OC)cc1Cl` (centres undefined): -3.49%.
For `COCCn1c(C)cc(C(=O)COC(=O)/C=C/c2cccc(OC)c2)c1C`, the inhibition was 17.6%.
Consider `CCN(CC)C(=O)[C@H]1C[C@H](CC(=O)NCC23CC4CC(CC(C4)C2)C3)C(=O)N2CCc3c([nH]c4cc(CCC(=O)N(C)C)ccc34)[C@]12C`, for which the inhibition was 6.94%.
`Oc1c(Cl)cc(Cl)c(Cl)c1Cc1c(O)c(Cl)cc(Cl)c1Cl`: the inhibition is 90.7% (active).
For `O=C(Nc1ccc(-c2csc(Nc3cccc(C(F)(F)F)c3)n2)cc1)c1cccc(C(F)(F)F)c1`, the inhibition was 14.2%.
For `O=C1NC(=O)C2C1C(c1ccc([N+](=O)[O-])cc1)=NN2Cc1ccccc1` (centres undefined), the inhibition was 46.2% (active).
In the case of `Cc1cccc(-c2nc3ccc(C(=O)NCCN4CCN(C)CC4)cc3nc2-c2cccc(C)c2)c1`, the inhibition is 11.7%.
The same measure for `S=c1[nH]nc(CSCc2ccc(Cl)cc2Cl)n1-c1ccccc1`: 38.8%; for `CC(C)(C)c1ccc(CN2C(=O)c3ccccc3S2(=O)=O)cc1`: 11%.
For `COc1ccc(-c2c(C)cc3oc(=O)cc(-c4ccccc4)c3c2C)cc1C=O`, the inhibition is -23.6%.
For `COC(=O)c1ccc(S(=O)(=O)N2CCc3ccccc3C2)cc1`, the inhibition was -8.05%.
For the molecule `Cc1cc(N2CCCC2)ccc1NC(=O)COc1ccc(Cl)cc1`, the inhibition was 4.1%.
For `COc1ccc2[nH]cc(/C=C(/C#N)S(=O)(=O)c3ccccc3)c2c1`, the inhibition was 54.5% (active).
The same measure for `CCN(CC)CC(=O)c1c[nH]c2ccc(OC)cc12`: -7.94%; for `O=C(Nc1ccccc1Cl)/C(Cl)=C(\Cl)S(=O)c1ccccc1` (centres undefined): 86.7% (active).
On to `CCCn1nc(C(=O)NNC(=O)CCOc2ccccc2OCC)c2ccccc2c1=O`, for which the inhibition is 13.7%.
Take `O=[N+]([O-])c1ccccc1S(=O)(=O)Nc1cccc2cccnc12`: the inhibition is 44.6% (active).
As to `CN(CC(=O)Nc1cccc(F)c1)C(=O)CC1CCCC1`, the inhibition was 7.55%.
To `S=C(NNC(=S)NC1CC2CCC1C2)NC1CC2C=CC1C2` (centres undefined) belongs 31.5%; to `CC(CC(=O)Nc1ccccc1)n1ccnc1` (centres undefined), -0.308%.
With `O=[N+]([O-])c1ccccc1/C=C/CN1CCCC(CO)C1` (centres undefined), the inhibition is -25%.
For the molecule `CC(=C/c1ccccc1)/C=N/NC(=O)c1cc(C)oc1C`, the inhibition was 9.24%.
In the case of `O=C(NOCc1ccccc1)c1cccc([N+](=O)[O-])c1`, the inhibition is 0.85%.
For `CCOC(=O)c1cnc(SCc2nc(N)nc(Nc3ccc(OC)cc3)n2)nc1N`, the inhibition was 15.4%.
For the molecule `O=S(=O)(NN=C1CCCCCCC1)c1ccc(Br)cc1`, the inhibition is 17.3%.
As to `COc1ccccc1Oc1ccc(N2CC(C(=O)OCC(=O)c3ccc(F)cc3)CC2=O)cc1` (centres undefined), the inhibition is 19.9%.
As to `COc1cccc2cc(/C(C)=N/NC(=O)c3ccco3)oc12`, the inhibition is 7.37%.
With `Cc1ccc(C2=N/C(=C\c3ccc(OS(=O)(=O)c4ccc(C)cc4)cc3)C(=O)O2)cc1`, the inhibition was -5.54%.
To `COC(=O)CNc1nc(Cl)nc(N2CCC(C)CC2)n1` belongs -3.85%; to `O=C(O)CCCC(=O)N1N=C(c2ccco2)CC1c1ccco1` (centres undefined), -11.4%.
Regarding `COc1ccc(CN(C(=O)CSc2nnc(-c3ccc(OC)c(OC)c3)o2)c2ccc(F)cc2)cc1`, the inhibition was 40.5% (active).
With `Fc1ccc(-n2c(Cc3ccccc3)nnc2SCc2nc(-c3ccc(Cl)cc3)no2)cc1`, the inhibition is 41% (active).
For the molecule `CSCCC(NC(=O)c1ccccc1)C(=O)N1CCCCCCC1` (centres undefined), the inhibition is 2.09%.
As to `CCOC(=O)C1(C)NC(c2ccco2)C2C(=O)N(c3ccccc3)C(=O)C21` (centres undefined), the inhibition is -0.047%.
Consider `O=C(COc1ccccc1)Nc1nonc1NC(=O)COc1ccccc1`, for which the inhibition is 7.03%.
As for `CC1CCCCC12NC(=O)N(CC(=O)OCc1c(F)cccc1Cl)C2=O` (centres undefined), the inhibition is 1.25%.
On to `CC1CC(=S)Nc2ccccc2N1Cc1ccccc1` (centres undefined), for which the inhibition is 46.2% (active).
The same measure for `S=C(Nc1ccc(Br)cc1)NC1CCN(Cc2ccccc2)CC1`: -24.3%.
Take `Cc1ccc(OCC(=O)Nc2cccc3c2CCCC3)cc1C`: the inhibition was 28.1%.
`O=C(c1ccc(F)cc1)C1CCN(Cc2cn[nH]c2-c2ccccc2)CC1`: the inhibition was 7.29%.
To `N/C(=N\OC(=O)c1cc(-c2ccccc2)nc2ccccc12)c1ccncc1` belongs 61.8% (active).
To `COc1ccc(S(=O)(=O)N2CCN(C(=O)NC3CCCCC3)CC2)cc1` belongs -5.18%.
As to `Cc1ccccc1NCC(=O)N/N=C\c1ccc([N+](=O)[O-])s1`, the inhibition was 56% (active).
As for `CCCOc1ccc(NC(=O)C2OC3OC(C)(C)OC3C3OC(C)(C)OC23)cc1` (centres undefined), the inhibition is -2.42%.
To `CC(C)c1ccc(NC(=S)NC2CC3C=CC2C3)cc1` (centres undefined) belongs 41.7% (active); to `COc1ccc(/C(N)=N/OC(=O)Cc2ccccc2)cc1`, 21.6%; to `O=C(O)c1ccccc1N=N/C(=N/Nc1cc(S(=O)(=O)O)ccc1O)c1ccccc1`, 0.626%.
As to `O=C(CN1CCC(O)(c2ccccc2)CC1)Nc1ccc2c(c1)OCCO2`, the inhibition is -4.11%.
As to `O=S(=O)(Nc1cccc(Oc2ccc(Cl)cc2)n1)c1ccc(F)cc1`, the inhibition was 37.9%.
As to `C=CCNC(=S)NNC(=O)COc1c(Cl)cc(Cl)cc1Cl`, the inhibition was 57.7% (active).
`N/C(=N/O)c1cccn1Cc1ccccc1[N+](=O)[O-]`: the inhibition was -10.5%.
In the case of `CNC(=O)/C(C#N)=C/c1c(F)cccc1Cl`, the inhibition was 59.2% (active).
As to `S=C(Nc1cccc(Cl)c1)Nc1ccc2c(c1)OCCO2`, the inhibition is 20.4%.
For the molecule `O=C(CCC(=O)N1CCN(S(=O)(=O)c2ccccc2)CC1)NC1CCCc2ccccc21` (centres undefined), the inhibition was 8.6%.
Consider `O=C(OCc1cc2ccccc2[nH]c1=O)c1cccnc1`, for which the inhibition was -6.32%.
Consider `COc1ccc(CNc2ncnc3ccccc23)cc1`, for which the inhibition was 2.62%.
For the molecule `O=C(COC(=O)C1CCCO1)Nc1nc(-c2ccc(F)cc2)cs1` (centres undefined), the inhibition was 2.65%.
In the case of `Cc1cc2cc(CNC(=O)c3ccc(S(=O)(=O)N4CCOCC4)cc3)ccc2[nH]1`, the inhibition is 7.18%.
For `CC1(C)CC(CCC(=O)Nc2ccccc2Cl)C(=O)O1` (centres undefined), the inhibition was 1.62%.
Consider `Cc1ccc(C)c(OCCC(=O)OCC(=O)N2CCN(c3ccccc3)CC2)c1`, for which the inhibition is 5.69%.
In the case of `C=CCNC(=O)c1ccc2c3n(nc2c1)-c1ccc(C)cc1CO3`, the inhibition was 47% (active).
Consider `COc1ccc(OCC(=O)OCCN(C)C)cc1`, for which the inhibition was 6.08%.
For `O=C(Nc1ccc(Cl)c(Cl)c1)N1CC=C(c2ccccc2)CC1`, the inhibition is 48.1% (active).
To `CCO[C@@H]1OC(C(N)=O)=C[C@H](c2ccc(Br)cc2)[C@H]1CCCO` belongs -4.73%; to `NC(=S)N/N=C/c1coc2cc(Cl)ccc2c1=O`, 42.4% (active); to `CCOc1ccc(N(CC(=O)NCC2CCCO2)S(=O)(=O)c2ccc(C)cc2)cc1` (centres undefined), 16.8%.
The same measure for `CCOCCCN1C(=O)C2C(C(=O)Nc3ccc(OCC)cc3)C3C=CC2(O3)C1C(=O)NC1CCCCC1` (centres undefined): 5.11%; for `O=C(Nc1ccccc1F)c1ccccc1-c1ccc(C(F)(F)F)cc1`: 9.5%.
To `Cn1ccnc1SCC(=O)Nc1ccc2c(c1)OCCO2` belongs 8.81%; to `COC(=O)c1sc(-c2ccc(C(C)(C)C)cc2)cc1NC(=O)/C=C/C(=O)O`, -5.28%; to `CCOc1ccccc1C1NC(=O)NC(C)=C1C(=O)OCc1ccco1` (centres undefined), 0.932%.
For the molecule `OCC1(Cc2ccccc2C(F)(F)F)CCN(Cc2cccc3cnccc23)CC1`, the inhibition was -41.2%.
On to `Cn1c(=O)c2c(SCC(=O)NCC3CCCO3)nc(CC(C)(C)C)nc2n(C)c1=O` (centres undefined), for which the inhibition was 20.8%.
On to `COC(C[C@@H](O)C[C@H](O)[C@H](C)OCc1ccccc1)OC`, for which the inhibition was -0.06%.
On to `CCOC(=O)c1cnn(Cc2ccccc2Cl)c1N`, for which the inhibition was 1.13%.
Consider `O=C(Nc1cc(S(=O)(=O)Nc2ccc(Cl)cc2)ccc1O)c1ccc(F)cc1F`, for which the inhibition was -2.9%.
On to `C[C@H]1CN([C@@H](C)CO)C(=O)Cc2cc(NS(C)(=O)=O)ccc2O[C@@H]1CN(C)CC1CC1`, for which the inhibition was -6.97%.
For `CCOC(=O)c1c(NC(=O)CNC2CCCc3ccccc32)sc(C(N)=O)c1C` (centres undefined), the inhibition is -2.7%.
As to `COc1cc(C(=O)NCC(=O)N2CC=C(c3ccccc3)CC2)cc(OC)c1OC`, the inhibition was 20.4%.
Take `CC(C)c1ccc(NC(=O)COC(=O)c2ccc(CN3CCCC3=O)cc2)cc1`: the inhibition was 1.1%.

For the origin of these results see PubChem BioAssay AID463195 (Sanford-Burnham Center for Chemical Genomics, 2010).
